PrPC TRFRET: reduces human prion protein on the cell surface; cell surface PrPC, TR-FRET read-out; inhibition, % at 13.8 µM; 370,000 tested, 0.43% active; in the data active means inhibition above about 24%; further: 0% = median of the test wells and 100% = reference compound wells
3CLpro inhibitor: SARS-CoV 3CLpro protease inhibition. recombinant SARS-CoV 3CLpro, quenched FRET peptide cleavage. inhibition, % at 6 µM. P0C6X7. 290,000 tested, 0.14% active; in the data active means inhibition above about 12%
BJeLR viability: BJeLR cell viability loss. BJeLR (HRASV12) viability, CellTiter-Glo ATP luminescence, 48 h. inhibition, % (no concentration beside the values). 300,000 tested, 0.17% active. AID 1554; in the data active means inhibition above about 50%
SSB-PriA inh: blocks PriA binding to SSB C-terminal tail; AlphaScreen SSBct-PriA binding, biotinylated peptide; inhibition, % at 33 µM; 430,000 tested, 0.6% active; AID 1272365; in the data active means inhibition mostly above about 37%, no sharp cut-off; inactive means mostly below about 20%;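 further: plate controls were negative control peptide for no effect and reference peptide for full effect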
PrP 5UTR inh: inhibition of PrP 5' UTR reporter expression; cell-based PrP 5' UTR mRNA reporter, plate reader; 340,000 tested, 0.35% active; inhibition, % (no concentration beside the values); in the data active means inhibition above about 52%; further: 0 = median of the neutral control wells
PrPC confirm: confirmation of inhibitors of cell surface human prion protein | inhibition, % at 13.8 µM | AID 743200 | 1,500 tested, 65% active | shares compounds with PrPC TRFRET | cell surface PrPC level, TR-FRET; in the data active means inhibition above about 25%
LD9 cytotox: LD9 cell cytotoxicity, PrPc inhibitor counter-screen; shares compounds with PrPC TRFRET; AID 743201; inhibition, % at 13.8 µM; 1,500 tested, 29% active; LD9 cells cytotoxicity, luminescence viability; in the data active means inhibition above about 9.5%
An asterisk follows results filed as active; . = no result shown. In the library only some 1.2% were active in any assay of this set; here they are far more common.

SMILES | PrPC TRFRET | 3CLpro inhibitor | BJeLR viability | SSB-PriA inh | PrP 5UTR inh | PrPC confirm | LD9 cytotox
COc1cc(S(=O)(=O)NCCc2ccccc2)ccc1Cl | . | . | . | -3.0 | . | . | .
CCOC(=O)c1ccc(NC(=O)Cc2csc(SCc3ccc(F)cc3)n2)cc1 | . | . | . | -15.0 | . | . | .
CCn1cccc(-c2nnc(SCC(=O)NCc3ccccc3Cl)n2C)c1=O | . | . | . | -6.0 | . | . | .
COc1cccc2sc3cc(NCCCN4CCOCC4)ccc3c(=O)c12 | 72.1* | . | . | -11.2 | -20.4 | 94.7* | -1.5
O=C(NCc1cncc(-c2ccsc2)c1)NCc1cccs1 | . | . | . | -14.0 | . | . | .
Cc1cc(NC(=O)CCS(=O)(=O)c2nc(-c3ccccc3)cc(C(F)(F)F)n2)no1 | -4.1 | . | . | -9.0 | -7.1 | . | .
Cn1nc(CN(Cc2ccco2)C(=O)C2(c3cccs3)CCCC2)c2c1CCC2 | . | . | . | 10.0 | . | . | .
Cc1nnc(C2CCN(CC(=O)Nc3ccc4c(c3)OCO4)CC2)s1 | . | . | . | -29.0 | . | . | .
O=C(c1ccc(OC(F)(F)F)cc1)N1Cc2cnc(N3CCOCC3)nc2C1 | . | . | . | -2.0 | . | . | .
O=C(c1cc(-c2cccs2)nc2ccccc12)N1CCN(c2ccccc2)CC1 | -3.6 | 0.2 | 3.9 | 5.8 | -21.5 | . | .
CC1CCC(NC(=O)c2cc3c(s2)CCCC3)CC1 (stereo not given) | 49.9* | . | 0.9 | 1.3 | -56.8 | 63.5* | 1.6
CC(C)Sc1ccc(CC(=O)NC[C@]2(O)CCc3ccccc3C2)cc1 | . | . | . | -9.0 | . | . | .
COc1ccc2sc3ccccc3c(=O)c2c1OC | 29.0* | 4.1 | 1.8 | 3.9 | -35.2 | 38.1* | -6.6
COc1ccc(-c2cc(-c3ccccc3)nc(SCC(=O)NCC3CCCO3)c2C#N)cc1OC (stereo not given) | . | . | . | -20.0 | . | . | .
Cc1ccc(NC(=O)CC2SC(=NN=C3NC(=O)CS3)NC2=O)cc1 (stereo not given) | . | . | . | 3.4 | . | . | .
O=C(O)c1ccccc1Nc1cc(Cl)c2nonc2c1[N+](=O)[O-] | -23.2 | 2.7 | 6.8 | 6.3 | -15.0 | . | .
CCOc1ccc(NC(=O)C2CCCN(S(=O)(=O)c3ccc4c(c3)C(C)(C)C(=O)N4C)C2)cc1 (stereo not given) | 39.2* | . | . | . | . | 32.7* | -4.2
Cc1ccc(C(=O)N2CCN(c3cc(N4CCOCC4)cnn3)CC2)cc1C | . | . | . | -7.0 | . | . | .
COc1ccc(OCC(=O)N/N=C/c2cccc3cccnc23)cc1 | 12.5 | -3.4 | -6.2 | . | 6.4 | . | .
N#Cc1c(NC(=O)CCN2CCOCC2)sc2c1CCCCC2 | . | . | . | -3.0 | . | . | .
O=C(Nc1nnc(C2CCCO2)s1)c1cccs1 (stereo not given) | 2.7 | 0.2 | 8.9 | -13.3 | -5.4 | . | .
Cc1cc(Br)cn2c(Cc3ccsc3)c(-c3ccco3)nc12 | 30.1* | . | . | . | . | 43.5* | -3.2
CN1C(=O)C(C)(C)c2cc(S(=O)(=O)N3CCCC(C(=O)NCc4ccc(F)cc4)C3)ccc21 (stereo not given) | 29.1* | -1.0 | 9.6 | -11.6 | -27.2 | 40.1* | 3.6
CC(C)(C)c1ccc(SC2=C[C@@]3(O)CC[C@@H](O)[C@@](Sc4ccc(C(C)(C)C)cc4)(C2=O)[C@H]3O)cc1 | 9.1 | . | . | . | . | . | .
COc1ccc(NC(=O)c2c(N)no[n+]2[O-])cc1 | 26.1* | 1.9 | -3.6 | -16.7 | -18.2 | 25.1* | -6.9
SMILES | PrPC TRFRET | 3CLpro inhibitor | BJeLR viability | SSB-PriA inh | PrP 5UTR inh | PrPC confirm | LD9 cytotox
CC(=O)c1sc(NC(=O)Cc2c(F)cccc2Cl)nc1C | 40.9* | -0.3 | -5.2 | 11.8 | -16.7 | 43.5* | -8.9
COc1cccc2c(NCc3ccccc3)nc(-n3c(N)nc4ccccc43)nc12 | 70.0* | . | . | . | . | 49.3* | 98.2*
CN(C)S(=O)(=O)c1ccc(NC(=O)CSc2ncnc3ccccc23)cc1 | 50.3* | -2.4 | 2.0 | 8.1 | -9.1 | 53.4* | -12.8
O=[N+]([O-])c1cccc(C=NNc2nc(NCc3ccccc3)nc(N3CCOCC3)n2)c1 | . | . | . | -3.3 | . | . | .
CCOc1ccc(-c2cn3c(CC(=O)N4CCN(Cc5ccccc5)CC4)csc3n2)cc1 | . | . | . | -16.0 | . | . | .
CSc1nc(-c2cccs2)c(C#N)c(=O)[nH]1 | 58.9* | -2.1 | -5.9 | -10.2 | -41.2 | 87.3* | -0.9
CC(C)CC(N)c1csc(Nc2ncccn2)n1 (stereo not given) | 41.5* | . | . | . | . | 50.1* | -1.3
Cn1c(CNC(=O)C2CCCCC2)cc2cc(Cl)ccc21 | 30.8* | 3.9 | 4.0 | -7.9 | -24.4 | 35.0* | -5.3
CC(C)OC(=O)CSc1nc(Cc2ccccc2)nc2ccccc12 | 59.6* | 3.8 | 6.0 | -6.3 | -18.6 | 87.5* | 3.0
C[C@H]1O[C@@H](O[C@H]2[C@@H](O)C[C@H](O[C@H]3[C@@H](O)C[C@H](O[C@H]4CC[C@@]5(C)[C@H](CC[C@@H]6[C@@H]5CC[C@]5(C)[C@@H](C7=CC(=O)OC7)CC[C@]65O)C4)O[C@@H]3C)O[C@@H]2C)C[C@H](O)[C@@H]1O | . | -5.0 | . | -1.9 | . | . | .
CS(=O)(=O)c1ncc(Cl)c(C(=O)Nc2ccc3ccccc3c2)n1 | 84.0* | 4.1 | 17.2 | -10.9 | -24.9 | 77.4* | 87.1*
CCOC(=O)c1sc2ncnc(NCc3ccco3)c2c1C | 24.5* | -6.7 | -10.4 | -3.3 | 2.9 | 18.1 | 14.8*
O=C(Nc1cccc(S(=O)(=O)Nc2ccc(Cl)cc2)c1)c1cc2c(s1)CCCC2 | 26.5* | 5.1 | -2.4 | -13.5 | -3.5 | 32.1* | -3.1
Cc1ccc(C(C)C)c(OCc2ccc(C(=O)N/N=C/c3ccc(O)cc3O)cc2)c1 | 38.1* | 6.0 | 34.5 | . | 35.2 | 43.4* | 17.4*
O=C(CNC(=O)c1cccc(Br)c1)NN=Cc1cn[nH]c1-c1ccccc1 | . | . | . | -10.2 | . | . | .
CCc1cccc(NC(=O)c2cc(S(=O)(=O)N(C)C)ccc2N2CCCC2)c1 | 30.2* | 1.6 | -8.7 | 4.0 | -4.0 | 36.1* | -3.5
CCOc1ccccc1NC(=O)Nc1ccc(Cl)cc1 | 25.9* | -0.1 | 1.3 | -10.8 | -1.2 | 12.7 | -0.1
S=C(NCCc1ccccc1)N1CCn2cccc2C1c1cccnc1 (stereo not given) | 32.0* | -0.9 | -6.7 | 10.8 | -14.0 | 1.5 | -3.9
CCC(NC(=O)Nc1nnc(C(F)(F)F)s1)(C(F)(F)F)C(F)(F)F | 58.5* | -1.8 | 28.3 | 0.1 | -20.6 | 74.5* | 54.0*
CCc1cccc(NC(=O)c2cc(S(=O)(=O)N3CCCCC3)ccc2N2CCOCC2)c1 | 1.6 | . | . | . | . | . | .
O=C(CSc1ccc2ccccc2n1)N/N=C/c1ccc(O)cc1 | 24.9* | -1.6 | -8.8 | . | -10.3 | 22.7 | 1.2
O=C(Nc1cccnc1)c1cc(-n2cccn2)ccn1 | . | . | . | -8.0 | . | . | .
COc1ccc(CC2C(=O)NC(C)C(=O)N(C)C3Cc4ccc(cc4)Oc4cc(ccc4O)CC(C(=O)NC(C)C(=O)NC(C)C(=O)N2C)N(C)C3=O)cc1 (stereo not given) | 83.3* | . | . | -3.8 | 48.8 | 90.3* | 34.4*
COC(=O)N1C2CCCCC2=NN(c2ccccc2)N1C(=O)OC (stereo not given) | 28.9* | . | . | . | . | 5.1 | -2.2

From PubChem
